HT1080NT lethal = qHTS for induction of synthetic lethality in tumor cells producing 2HG: qHTS for the HT-1080-NT fibrosarcoma cell line | AID 686970, 2013 | HT-1080-NT fibrosarcoma viability, CellTiter-Glo ATP luminescence, 48 h | Potency, µM (doses to about 46.1 µM), without a hit: at the top dose activity, negative = less viability, hits mostly cytotoxic | actives 1.6% (n = 360,000);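 also: NT is the 2HG producing partner of a matched IDH1 knockdown line; 0% = DMSO-treated cells and -100% = media-only wells without cells; nearly all actives have a fitted effect of over 55% in size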
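A 48-hour cytotoxicity screen used HT-1080-NT cells plated 2 hours before compound delivery. ATP-based CellTiter-Glo luminescence measured viability, normalized to DMSO and no-cell controls.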
KB-V1 cytotox = qHTS assay for MDR1-selective chemotherapeutics: Primary screen using the drug-selected MDR subline cells KB-V1; KB-V1 MDR cells viability, CellTiter-Glo, 72 h; Potency, µM (series often up to 46.1 µM), hits mostly cytotoxic; actives 3.4% (n = 400,000); AID 1347076, 2019; also: % is scaled to controls: 0 for no effect and ±100 for the full control effect; nearly all actives have a fitted effect of over 60% in size
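KB-V1, DMEM (no phenol red) + 10% FBS; cpd pin-transferred, titration series; 72 h, 37 degrees C; CellTiter-Glo, luminescence. Data normalized, curve-fit.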
MCF10A rerep = A quantitative high throughput screen for small molecules that induce DNA re-replication in MCF 10a normal breast cells; MCF 10A DNA re-replication, Hoechst nuclear intensity, 48 h; Potency, µM (doses to about 46.1 µM), for inactives: top-dose activity, positive = re-replication, usual class: activators; actives 2.9% (n = 350,000); AID 624296, 2012; also: % of control where 0% means no effect; nearly all actives have a fitted effect of over 50% in size
KB-3-1 cytotox = qHTS assay for MDR1-selective chemotherapeutics: Primary screen using the parental adenocarcinoma cell KB-3-1. KB-3-1 viability, CellTiter-Glo ATP luminescence, 72 h. Potency, µM (titrated, usually from 46.1 µM), usual class: cytotoxic. actives 1.4% (n = 400,000); also: % is scaled to controls: 0 for no effect and ±100 for the full control effect; nearly all actives have a fitted effect of over 60% in size
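Viability of parental KB-3-1 cells, measured by CellTiter-Glo luminescence, followed a 72 h incubation at 37 °C with pinned compounds in phenol-red-free DMEM containing 10% FBS.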
SW480 rereplic = A quantitative high throughput screen for small molecules that induce DNA re-replication in SW480 colon adenocarcinoma cells | SW480 DNA re-replication, Hoechst DNA content imaging, 48 h | Potency, µM (titrated, usually from 46.1 µM), for the others: at the highest dose re-replication activation, most hits filed as activators | actives 1.8% (n = 340,000) | AID 624297, 2012; also: % of control where 0% means no effect; nearly all actives have a fitted effect of over 55% in size
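Compounds, transferred as 23 nL by pin tool, were incubated with cells for 48 hr; DNA content per nucleus was then quantified by Hoechst staining and fluorescence plate imaging.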
HT1080 IDH1KD tx = qHTS for induction of synthetic lethality in tumor cells producing 2HG: qHTS for the HT-1080-IDH1KD cell line | actives 2% (n = 360,000) | AID 686971, 2013 | Potency, µM (doses to about 46.1 µM), without a hit: at the highest dose activity, negative = toxicity, usual class: cytotoxic | HT-1080 IDH1 knockdown viability, ATP luminescence, 48 h;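 also: 0% = DMSO wells and -100% = cell-free medium wells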
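Cytotoxicity counter-line: IDH1KD HT-1080, 48 h, CellTiter-Glo. Curves classed by r2, magnitude and activity.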
* marks the source's active call; other numbers are inactive results; ! = not confirmed by another sample. Compounds with a hit are over-represented: about 7.9% of the library has one in this group of screens. Calls follow the shape of the dose curve; as a rule, active = well fitted curve in the direction sought with a large enough effect; inconclusive = small, poorly fitted or top-dose-only effect, or another doubt; inactive = no such curve, though single readings can be large; an effect the other way counts as inactive or inconclusive. Potency is read from the fitted curve at half-maximal effect.

For Cc1cccc(CN2CCN(Cc3ccc(Cl)cc3)CC2)c1 the results were HT1080NT lethal -14.7%, KB-V1 cytotox inconclusive, MCF10A rerep 7.31µM*, KB-3-1 cytotox inactive, SW480 rereplic inconclusive and HT1080 IDH1KD tx -27.8%.
Screening CC(=O)OCC(=O)C1CCC2C3CC=C4CC(O)CCC4(C)C3CCC12C (centres undefined) returned HT1080NT lethal -28.0%, KB-V1 cytotox 14.6µM*, MCF10A rerep 4.1%, KB-3-1 cytotox inactive, SW480 rereplic -2.7% and HT1080 IDH1KD tx -0.6%.
`CNCCCc1ccccc1` gave HT1080NT lethal -7.0%, KB-V1 cytotox inactive, MCF10A rerep inconclusive, KB-3-1 cytotox 23.1µM*, SW480 rereplic 4.7% and HT1080 IDH1KD tx -13.8%.
N#Cc1cccc(NC(=O)c2sc3nc4c(cc3c2N)N2CCC4CC2)c1 was read as KB-V1 cytotox inactive and KB-3-1 cytotox inactive.
CCCC(C)C1(CC)C(=O)NC(=S)NC1=O (centres undefined) was read as MCF10A rerep -1.5% and SW480 rereplic 1.0%.
Screening CSc1ccc(Cl)c(C(=O)OCC(=O)N2CCN(C(=O)c3ccco3)CC2)c1 returned HT1080NT lethal 0.1%, KB-V1 cytotox inconclusive, MCF10A rerep -0.1%, KB-3-1 cytotox inactive, SW480 rereplic inconclusive and HT1080 IDH1KD tx 8.1%.
For Cc1ccc2c(c1Cl)NC(C(=O)O)C1CC(Sc3ccccc3[N+](=O)[O-])C(Cl)C21 (centres undefined) the results were HT1080NT lethal -18.7%, KB-V1 cytotox inactive, MCF10A rerep 8.1%, KB-3-1 cytotox inactive, SW480 rereplic -6.5% and HT1080 IDH1KD tx -17.2%.
For Cn1cc([N+](=O)[O-])c(C(=O)Nc2ccc3c(C(F)(F)F)cc(=O)oc3c2)n1 the results were HT1080NT lethal inconclusive, KB-V1 cytotox inactive, MCF10A rerep inconclusive, KB-3-1 cytotox inconclusive, SW480 rereplic 11.6µM* and HT1080 IDH1KD tx inconclusive.
`NC(Cc1ccc(O)cc1)C(=O)NN=Cc1ccc(N(CCCl)CCCl)cc1` (centres undefined) gave HT1080NT lethal inconclusive, KB-V1 cytotox inactive, MCF10A rerep 22.0%, KB-3-1 cytotox inactive, SW480 rereplic inconclusive and HT1080 IDH1KD tx -8.8%.
Screening O=C1OC(=O)C2C1[C@@H]1CC[C@H]2O1 (some centres undefined) returned HT1080NT lethal inconclusive, KB-V1 cytotox inactive, MCF10A rerep inconclusive, KB-3-1 cytotox inconclusive, SW480 rereplic 1.3% and HT1080 IDH1KD tx inconclusive.
Cc1ccc2c(CN3CC=C(c4ccccc4)CC3)cc(=O)oc2c1C was read as HT1080NT lethal 4.5%, KB-V1 cytotox inactive, MCF10A rerep 3.1%, KB-3-1 cytotox inactive, SW480 rereplic 6.3% and HT1080 IDH1KD tx 4.9%.
Cc1cccc(C)c1-n1nnnc1C(c1ccccc1OC(F)(F)F)N1CCC(n2c(=O)[nH]c3ccccc32)CC1 (centres undefined) was read as HT1080NT lethal 17.3%, KB-V1 cytotox inactive, KB-3-1 cytotox 23.1µM* and HT1080 IDH1KD tx -1.1%.
[S]=[Sb][S][Sb]=[S] was read as MCF10A rerep -1.3% and SW480 rereplic -1.8%.
For CC(N)c1cccc(Cl)c1Cl (centres undefined) the results were HT1080NT lethal 7.3% and HT1080 IDH1KD tx 16.4%.
Screening COc1ccc2c(c1)/C(=C/c1cnc[nH]1)C(=O)N2 returned HT1080NT lethal inconclusive, KB-V1 cytotox 10.3µM*, MCF10A rerep inconclusive, KB-3-1 cytotox inconclusive, SW480 rereplic inconclusive and HT1080 IDH1KD tx 14.6µM*!.
For COc1ccc(CNCCC(c2ccc(OC(C)C)cc2)C(C)C)cc1OC (centres undefined) the results were HT1080NT lethal inconclusive, KB-V1 cytotox 5.17µM*, MCF10A rerep inconclusive, KB-3-1 cytotox inconclusive, SW480 rereplic inconclusive and HT1080 IDH1KD tx inconclusive.
For CC(=O)[C@H]1CC[C@H]2[C@@H]3CC[C@H]4C[C@](C)(O)CC[C@]4(C)[C@H]3CC[C@]12C the results were MCF10A rerep -1.5% and SW480 rereplic -0.2%.
`O=[N+]([O-])c1c(Cl)cccc1-c1c[nH]cc1Cl` gave MCF10A rerep inconclusive and SW480 rereplic 13.7%.
For CC(=O)Nc1cc(-c2cccc(C(=O)N(C)C)c2)cn2c(-c3cccc(C(F)(F)F)c3)cnc12 the results were HT1080NT lethal inconclusive, KB-V1 cytotox inactive, KB-3-1 cytotox inactive and HT1080 IDH1KD tx -29.1%.
`COC1CCC(OC2CC(C3(C)CCC4(CC(O)C(C)C(C(C)/C=C(\C)C(=O)C(C)CC(C)C(=O)O)O4)O3)OC3(OC(C4OC(O)(CO)C(C)CC4C)CC3C)C2C)OC1C` (centres undefined) gave HT1080NT lethal 13µM*, KB-V1 cytotox inactive, MCF10A rerep 1.46µM*, KB-3-1 cytotox inconclusive, SW480 rereplic inconclusive and HT1080 IDH1KD tx 3.66µM*.
Clc1ccc(C(Cn2ccnc2)OCc2csc3c(Cl)cccc23)c(Cl)c1 (centres undefined) was read as HT1080NT lethal inconclusive, KB-V1 cytotox inconclusive, MCF10A rerep 61.7%, KB-3-1 cytotox inactive, SW480 rereplic -0.6% and HT1080 IDH1KD tx 20.6µM*.
`CC(C)(O)[C@H]1O[C@H]2CC[C@@]3(C)[C@@](O)(CC[C@H]4Cc5c([nH]c6ccccc56)[C@@]43C)C2=CC1=O` gave HT1080NT lethal inconclusive, KB-V1 cytotox inactive, MCF10A rerep inconclusive, KB-3-1 cytotox inactive, SW480 rereplic 0.731µM* and HT1080 IDH1KD tx inconclusive.
`CCCCCCCCCCCCCCCC[N+](C)(C)C` gave HT1080NT lethal 11.6µM*, KB-V1 cytotox inactive, MCF10A rerep inconclusive, KB-3-1 cytotox inconclusive, SW480 rereplic inconclusive and HT1080 IDH1KD tx inconclusive.
O=c1[nH]c2ccccc2n1C1CCN(C(c2nnnn2-c2ccc3c(c2)OCCO3)C2CC2)CC1 (centres undefined) was read as HT1080NT lethal inconclusive, KB-V1 cytotox inactive, KB-3-1 cytotox inconclusive and HT1080 IDH1KD tx inconclusive.

Source: PubChem (National Center for Advancing Translational Sciences (NCATS))
